PubChem BioAssay (NCI)
The panel holds about 83,000 compounds, 20% with a hit somewhere; the sample as a whole holds those more often.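 Interpretation: 100, growth as untreated; towards 0, rising growth inhibition; 0, no net growth; 0 to -100, cell death. Compounds scoring below 10 were considered active.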 Calls of active or inactive are those of the source.

Each molecule was assayed on SN12C renal (assay: NCI-60 one-dose screen, 48 h (100 = growth as untreated, 0 = no growth, -100 = all killed)). Settings: 10 µM unless noted.
Protocol: Growth inhibition of the SN12C human tumor cell line is measured as a screen for anti-cancer activity. Cells are grown in 96 well plates and exposed to the test compound for 48 hours. Compounds are tested at a single concentration, which is 10^-5 M for most compounds. The reported endpoint is percent growth (GI% or GIPRCNT), where numbers from 0 - 100% represent growth inhibition, and numbers from -100% - 0 represent cell death. For example, a value of 40 represents 60% growth inhibition. A value of 0 means no net growth occurred over the course of the experiment. A value of -40 indicates 40% of cells at the beginning of the experiment died by the end of the experiment. A value of -100 means all cells are dead at the end of the experiment.
NCI-60 Human Tumor Cell Lines Screen was performed using the standard one-dose NCI protocol, which is described in more detail at https://dtp.cancer.gov/discovery_development/nci-60/default.htm.
Compounds with GIPRCNT values below 10 were considered active. Activity score was based on GIPRCNT using the following formula: […]
Score is 0 for GIPRCNT values of 100 or above, 50 for GIPRCNT values of 0, and 100 for GIPRCNT values of -100.

Structure (SMILES) | growth
Cc1cc(C(=O)CCCC(=O)c2cc(C)c(O)c(C)c2)cc(C)c1O | 97.8% (inactive)
COc1c2c(cc3c1C(=O)N[C@@H]1[C@@H](O)[C@@H](O)[C@H](O)C[C@@H]31)OCCO2 | 103% (inactive)
CC1(C)CC(=O)C2=C(C1)C(c1ccc(Cl)cc1)n1ncc(C#N)c1N2 (stereo not given) | 90.9% (inactive)
CC1(C)CC[C@]23CC[C@]4(C)[C@H](CC[C@@H]5[C@@]6(C)C/C(=C/O)C(=O)C(C)(C)[C@@H]6CC[C@]54C)[C@H]2[C@H]1OC3 | 99.2% (inactive)
COc1cc(/C=C2\C(=O)N(CCCOc3cc(O)c4c(=O)cc(-c5ccccc5)oc4c3)c3ccccc32)cc(OC)c1O | 91.3% (inactive)
CS(=O)(=O)c1ccc(-c2nc3ccccc3n2CC(=O)N/N=C/c2ccccc2)cc1 | 108% (inactive)
CSc1ccc2c3c(n(CCCn4ccnc4)c(=O)c2c1)-c1ccccc1C3=O | 45.1% (inactive)
Cc1cccc(NC(=O)Cn2cc(CN3CCN(c4ccnc5cc(Cl)ccc45)CC3)nn2)c1 | 93.8% (inactive)
CC(=O)O[C@H]1CC[C@]2(C)[C@H]3CC=C4[C@@H]5CC(C)(C)CC[C@]5(C(=O)N5CCN(CCC#N)CC5)CC[C@@]4(C)[C@]3(C)CC[C@H]2C1(C)C | 53.4% (inactive)
C#Cc1cccc(Nc2ncnc3cc(NC(=O)CCl)ccc23)c1 | -78.1% (active)
CC12OC(CC(O)C1O)n1c3ccccc3c3c4c(c5c6ccccc6n2c5c31)C(=O)N(CCN1CCCC1)C4=O (stereo not given) | 14.9% (inactive)
CN1CCN(c2ccc(NC3=CC(=O)c4ncncc4C3=O)cc2)CC1 | -75.6% (active)
Cc1nc2ccccc2c(/C=C/c2ccc(F)cc2)c1C(=O)/C=C/c1ccccc1 | 22.2% (inactive)
COc1cc(C=C2C(=O)NC(=S)NC2=O)cc(CN2CCCC2)c1O | 104% (inactive)
COc1cc(/C=C/c2cn[nH]c2-c2ccc(C)cc2)cc(OC)c1OC | 51.2% (inactive)
COc1ccc(/C=N/Nc2c3ccccc3nc3ccccc23)cc1 | 91% (inactive)
Cc1ccc(-c2csc(NC(=O)CSc3nc(N)cc(N)n3)n2)cc1 | 82.9% (inactive)
O=c1oc2ccccc2cc1-c1nn(-c2ccccc2)cc1-c1nn[nH]n1 | 96.2% (inactive)
CC1(C)CC[C@]23CC[C@]4(C)[C@H](CC[C@@H]5[C@@]6(C)CCNCC(C)(C)[C@@H]6CC[C@]54C)[C@H]2[C@H]1OC3 | 89.6% (inactive)
Cc1cc(=O)oc2cc(Oc3nc(Br)cn4c(Br)cnc34)ccc12 | 75.8% (inactive)

Structure (SMILES) | growth
c1ccc(Cn2cc3c(c2-c2ccccc2)CCc2cnoc2-3)cc1 | 101% (inactive)
CCn1cc(Cc2cc(C(=O)Nc3cc4cc(OC)c(OC)cc4c(C)n3)ccc2Cl)cn1 | 50.2% (inactive)
COC(=O)/C=C1/SC(=Nc2ccc(F)cc2)N(CCc2c[nH]c3ccc(O)cc23)C1=O | 42.5% (inactive)
O=C(/C=C/c1cn(-c2ccccc2)nc1-c1ccccc1)CCC(=O)NO | 102% (inactive)
O=c1cc(C(F)(F)F)c2cc(-c3cc4ccccc4c(=O)o3)c(O)cc2o1 | 64.4% (inactive)
O=C1C(Cl)=C(Nc2ccccc2)C(=O)c2ccccc21 | -73.5% (active)
Brc1ccc(Nc2nc(Nc3cnc4ccccc4c3)c3[nH]cnc3n2)cc1 | 88.3% (inactive)
CC1(/C=C/c2ccc(-c3ccccc3)cc2)CCn2cnc3ncnc(c32)N1O (stereo not given) | 20.2% (inactive)
N#CSc1c[nH]c2ccc(/C=C/C(=O)/C=C(O)/C=C/c3ccc4[nH]cc(SC#N)c4c3)cc12 | 18.4% (inactive)
CNC(=O)Nc1ccc(-c2ccc3ncnc(Nc4cccc(Cl)c4)c3c2)cc1 | 62.3% (inactive)
COC12C=C/C(=C(/C(=O)OCc3csc(SC)n3)C(=O)CCCCCCCCC3(OC)C=C/C(=C(/C(=O)OCc4cnc(SC)s4)C(=O)CCCCCCCC1)O3)O2 (stereo not given) | 28.9% (inactive)
O=S(O)c1cc(Cl)cc(Cl)c1OCc1ccccc1 | 98.4% (inactive)
Cc1cccc(N=Nc2cccc(C)c2)c1 | 96.7% (inactive)
O=C(c1c[nH]c2ccccc12)c1n[nH]c(=S)n1-c1ccc([N+](=O)[O-])cc1 | 92.8% (inactive)
CN(C)CCC(=O)C1CC1 | 98.9% (inactive)
COc1nc(/C=C\Nc2ccc3c(c2)OCCOCCOCCOCCO3)nc(OC)n1 | 93.2% (inactive)
CCCCn1c(NC(C)=O)c(S(=O)(=O)c2ccccc2)c2nc3ccccc3nc21 | 103% (inactive)
c1ccc(-c2nc3ccccc3[nH]2)c(OCCCCCOc2ccccc2-c2nc3ccccc3[nH]2)c1 | 63.4% (inactive)
N#Cc1ccc(O)c(C2=NCC(c3ccc(-c4ccccc4)cc3)O2)c1 (stereo not given) | 29.8% (inactive)
CN1CCN(Cc2ccc(NC(=O)c3cncc(C#Cc4cnc(N)cc4C#N)c3)cc2C(F)(F)F)CC1 | 13.5% (inactive)
